Only a selection was taken, and hits are over-represented in it overall.
Dicer inh = inhibitors of human Dicer processing of pre-microRNA | cat-ELCCA pre-miR-21 Dicer processing, chemiluminescence; stronger effect = higher value | z-score at 25 µM | 6% of 47,000 active | AID 1347074; in the data active = z-score above about 3, passing the limit was not always enough;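 note: higher signal means more uncleaved substrate so more Dicer inhibition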
Target sequence (Q9UPY3 whole entry, looked up): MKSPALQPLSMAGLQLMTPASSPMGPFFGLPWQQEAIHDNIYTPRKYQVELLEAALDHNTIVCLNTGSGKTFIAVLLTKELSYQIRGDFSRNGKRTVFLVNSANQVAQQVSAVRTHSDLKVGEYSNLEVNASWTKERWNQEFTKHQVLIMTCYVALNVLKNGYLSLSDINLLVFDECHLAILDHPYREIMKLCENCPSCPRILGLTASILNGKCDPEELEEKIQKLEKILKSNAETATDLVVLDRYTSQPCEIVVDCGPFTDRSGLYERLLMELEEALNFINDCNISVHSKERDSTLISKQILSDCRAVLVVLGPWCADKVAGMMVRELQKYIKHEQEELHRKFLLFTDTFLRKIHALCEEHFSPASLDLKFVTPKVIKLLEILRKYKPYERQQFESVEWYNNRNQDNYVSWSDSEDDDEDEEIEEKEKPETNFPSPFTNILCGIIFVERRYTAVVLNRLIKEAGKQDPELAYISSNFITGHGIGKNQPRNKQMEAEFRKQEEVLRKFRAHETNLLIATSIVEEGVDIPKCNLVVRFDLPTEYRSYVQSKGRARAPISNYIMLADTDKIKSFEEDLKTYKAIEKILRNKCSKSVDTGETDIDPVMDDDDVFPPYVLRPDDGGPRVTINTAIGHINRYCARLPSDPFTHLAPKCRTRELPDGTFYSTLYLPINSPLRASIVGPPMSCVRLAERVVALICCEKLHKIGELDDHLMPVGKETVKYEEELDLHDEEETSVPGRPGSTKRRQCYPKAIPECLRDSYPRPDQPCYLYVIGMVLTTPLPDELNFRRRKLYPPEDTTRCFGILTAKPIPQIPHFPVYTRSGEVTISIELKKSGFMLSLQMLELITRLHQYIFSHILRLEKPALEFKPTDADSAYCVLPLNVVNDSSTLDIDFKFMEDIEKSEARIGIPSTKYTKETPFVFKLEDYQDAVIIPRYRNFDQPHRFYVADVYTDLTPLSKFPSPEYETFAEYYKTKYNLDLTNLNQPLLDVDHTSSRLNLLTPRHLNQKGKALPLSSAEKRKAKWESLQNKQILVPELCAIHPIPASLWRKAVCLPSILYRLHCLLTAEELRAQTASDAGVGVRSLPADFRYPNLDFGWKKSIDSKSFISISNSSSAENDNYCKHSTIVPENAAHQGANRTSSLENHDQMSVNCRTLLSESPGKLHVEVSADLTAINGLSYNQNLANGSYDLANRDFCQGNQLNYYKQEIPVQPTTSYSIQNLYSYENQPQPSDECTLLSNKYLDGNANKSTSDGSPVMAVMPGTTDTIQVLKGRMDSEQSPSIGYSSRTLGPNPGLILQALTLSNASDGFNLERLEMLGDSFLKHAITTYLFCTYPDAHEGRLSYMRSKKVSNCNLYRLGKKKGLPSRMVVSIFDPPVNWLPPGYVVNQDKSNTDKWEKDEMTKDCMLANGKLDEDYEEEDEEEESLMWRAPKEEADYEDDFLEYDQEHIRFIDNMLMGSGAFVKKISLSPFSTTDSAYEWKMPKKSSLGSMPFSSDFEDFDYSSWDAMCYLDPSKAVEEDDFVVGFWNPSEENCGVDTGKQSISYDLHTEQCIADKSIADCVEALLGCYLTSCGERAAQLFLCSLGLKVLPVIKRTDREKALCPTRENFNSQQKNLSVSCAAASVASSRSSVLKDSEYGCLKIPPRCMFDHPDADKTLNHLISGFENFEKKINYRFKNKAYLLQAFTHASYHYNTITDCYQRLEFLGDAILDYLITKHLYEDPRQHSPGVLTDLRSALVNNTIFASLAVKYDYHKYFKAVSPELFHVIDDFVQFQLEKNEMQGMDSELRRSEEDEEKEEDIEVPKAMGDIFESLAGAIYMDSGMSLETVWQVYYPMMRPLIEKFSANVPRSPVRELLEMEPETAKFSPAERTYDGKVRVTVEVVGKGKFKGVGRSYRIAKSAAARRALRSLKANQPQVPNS
A number is an active result.

Cc1ccccc1NS(=O)(=O)c1cccc2c(N(C)C)cccc12 was read as Dicer inh inactive.
For Cc1nc2ccccc2n1-c1ccccc1 the results were Dicer inh inactive.
Screening CNC(=S)N/N=C(/N)c1ccccn1 returned Dicer inh 4.3.
For COC(=O)/C=C1/NCC(OC(=O)c2ccc(C(C)(C)C)cc2)CNC1=O (stereo unspecified) the results were Dicer inh 4.4.
For Cc1ccc2c(=O)c(C(=O)c3ccccc3)coc2c1 the results were Dicer inh 5.49.
COc1ccc(-c2nc(C#N)c(NCc3ccco3)o2)cc1 was read as Dicer inh inactive.
`O=C(O)CCCNCc1cccc2ccccc12` gave Dicer inh inactive.
`CN(C)CCN1C(=O)C(=O)/C(=C(/O)c2ccc(S(=O)(=O)N(C)C)cc2)C1c1ccccc1F` (stereo unspecified) gave Dicer inh inactive.
COC(=O)c1sccc1N/N=C(\C#N)S(=O)(=O)c1cccs1 was read as Dicer inh inactive.
Screening Cc1onc(-c2c(Cl)cccc2Cl)c1-c1noc(CSc2ccccn2)n1 returned Dicer inh inactive.
Cc1ccc2nc(-c3sc4ccccc4c3C)cn2c1 was read as Dicer inh inactive.
Screening Nc1nnc(SCC(=O)Nc2ccccc2)s1 returned Dicer inh inactive.
Screening O=C(CCc1ccc(O)cc1)NNC(=S)Nc1ccccc1Cl returned Dicer inh inactive.
`O=C1C2C3c4ccccc4C(c4ccccc43)C2C(=O)N1c1ccc(F)cc1` (stereo unspecified) gave Dicer inh inactive.
Screening CCCOc1ccc(C2c3c(oc4ccccc4c3=O)C(=O)N2c2nc(C)c(C)s2)cc1 (stereo unspecified) returned Dicer inh inactive.
CCCC1=C(C(=O)OCC)C(c2ccccc2F)n2c(nc3ccccc32)N1 (stereo unspecified) was read as Dicer inh inactive.
For CCCCC1(CO)C(=O)N(c2ccccc2)N(c2ccccc2)C1=O the results were Dicer inh 6.1.
`CCOC(=O)c1sc(NC(=O)CCCC(=O)O)nc1C` gave Dicer inh inactive.
`O=c1oc(-c2ccco2)nc2cc(Cl)ccc12` gave Dicer inh inactive.
CN(C)c1ccc(-c2nc3ccccc3c(=O)[nH]2)c(Cl)c1 was read as Dicer inh inactive.
O=S(=O)(NCc1c(Cl)cccc1Sc1ccc(Cl)cc1)c1ccc(-c2ccno2)s1 was read as Dicer inh inactive.
O=C(/C=C/Sc1ccccn1)c1ccc(Br)cc1 was read as Dicer inh 3.
For CCOC(=O)C1CC(=O)C(C(=O)OCC)CC1=O (stereo unspecified) the results were Dicer inh inactive.
For O=C1c2oc3ccccc3c(=O)c2C(c2cccc(OCc3ccccc3)c2)N1c1ccccn1 (stereo unspecified) the results were Dicer inh inactive.
Screening CN(C)c1ccc(NC(=O)c2cnccn2)cc1 returned Dicer inh inactive.
For CCOC(=O)COc1ccc2c(-c3ccccc3)cc(=O)oc2c1 the results were Dicer inh inactive.
Screening CCC12CN3CC(CC)(CN(C1)C3c1ccccc1O)C2=O (stereo unspecified) returned Dicer inh inactive.
COc1ccc(CN2CCC(N3CCCCC3)CC2)cc1OC was read as Dicer inh inactive.
Cc1cccn2cc(-c3cccc(S(=O)(=O)N4CCCC4)c3)nc12 was read as Dicer inh inactive.
Screening COc1oc(-c2cccc(C)c2)nc1C(F)(F)F returned Dicer inh 3.6.
Screening COc1ccc(OCC(=O)N2CCc3ccccc32)cc1 returned Dicer inh inactive.
O=C1CC(/C=C/c2ccccc2)Cc2nc(N3CCN(Cc4ccc5c(c4)OCO5)CC3)ncc21 (stereo unspecified) was read as Dicer inh 4.6.
`CSc1nc(C)nc(N/C=C(\C#N)S(=O)(=O)c2ccccc2)n1` gave Dicer inh inactive.
`O=C1OC(C(=O)Nc2ccccc2Cl)Cc2ccccc21` (stereo unspecified) gave Dicer inh inactive.
O=C1CSC(=O)N1C(c1ccccc1)(c1ccccc1)c1ccccc1 was read as Dicer inh 4.5.
O=C(Nc1ccccc1SCc1cc([N+](=O)[O-])cc2c1OCOC2)c1ccc(Cl)cc1 was read as Dicer inh inactive.
For CSc1sc(C(=O)NC(C)(C)C)c(-c2ccc(Cl)cc2)c1C#N the results were Dicer inh inactive.
Nc1sc(-c2ccccc2)cc1C(=O)N/N=C/c1ccncc1 was read as Dicer inh inactive.
`Cc1ccc(-n2nnnc2SCC(=O)c2ccccc2)c(C)c1` gave Dicer inh inactive.
Screening COc1ccc(N2C(=O)C3C(c4ccccc4)OC4(C(=O)c5ccccc5C4=O)C3C2=O)cc1OC (stereo unspecified) returned Dicer inh inactive.
`Cc1ccccc1N/C=C(\C#N)C(=O)c1cc(-c2ccc(Cl)cc2)oc1C` gave Dicer inh inactive.
O=C(O/N=C/c1ncc(C(F)(F)F)cc1Sc1ccc(Cl)cc1)c1cccs1 was read as Dicer inh inactive.
`Cc1oc2cc(O)ccc2c(=O)c1Oc1ccccc1Br` gave Dicer inh 3.5.
CCOc1ccc(N2C(=O)C3C(c4ccc(C)cc4)OC4(C(=O)c5ccccc5C4=O)C3C2=O)cc1 (stereo unspecified) was read as Dicer inh 3.39.
`CCn1c(NCc2cc(Cl)ccc2O)nc2ccccc21` gave Dicer inh 3.02.
`CC(C)Cc1ccc(C(=O)/C=C/N(C)C)cc1` gave Dicer inh inactive.
`O=[N+]([O-])c1cc(Cl)ccc1Sc1ccccn1` gave Dicer inh inactive.
CCCc1nnc(NC(=O)C(CC)Sc2nnc3c4ccccc4n(C)c3n2)s1 (stereo unspecified) was read as Dicer inh 3.1.
Screening Cc1nnc2n1NC(c1ccc(Cl)cc1)C(C(=O)Nc1ccc(Br)cc1F)S2 (stereo unspecified) returned Dicer inh inactive.
For c1ccc(-c2nc3ccccc3nc2-c2ccccn2)nc1 the results were Dicer inh inactive.
For O=S(=O)(c1ccc(-c2oc3cc(S(=O)(=O)N4CCCCC4)ccc3c2Cl)cc1)N1CCCCC1 the results were Dicer inh inactive.
CC1(C)CC(=O)C2=C(C1)N1C(=C(C#N)C2c2ccc3c(c2)OCO3)N=C(N)c2ccccc21 (stereo unspecified) was read as Dicer inh inactive.
For CC1(C)CC(=O)c2cnn(-c3nc4ccccc4[nH]3)c2C1 the results were Dicer inh inactive.
`Cc1oc(-c2ccccc2)cc1C(=O)/C=C/N(C)C` gave Dicer inh inactive.
For O=C1CC(c2ccccc2Cl)Cc2nc(NCCc3ccccc3)ncc21 (stereo unspecified) the results were Dicer inh inactive.
For COc1ccccc1C1CCN(c2ccc(C(F)(F)F)cc2[N+](=O)[O-])CC1 the results were Dicer inh inactive.
Screening Cc1ccc(C2CC(C(F)(F)F)n3ncc(C(=O)N4CCCCC4)c3N2)cc1 (stereo unspecified) returned Dicer inh 3.
Screening Cn1c(NCCCO)nc2c(c1=O)C1(CCCCC1)Cc1ccccc1-2 returned Dicer inh inactive.
For CCOc1ccc(C2C(C(=O)OC(C)C)=C(C)Nc3nc4ccccc4n32)cc1 (stereo unspecified) the results were Dicer inh inactive.
`CC1=N/C(=C/c2ccc(Cl)c(Cl)c2)C(=O)O1` gave Dicer inh 3.16.
COC(=O)c1sc2scc(C)c2c1C was read as Dicer inh inactive.

Assay outcomes as filed in PubChem BioAssay.
